Data taken from PubChem BioAssay (NCI).
Compounds without any hit were thinned out: in the full panel of roughly 83,000, 20% have a hit.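 How to read the values: 0–100, growth inhibition (40 = 60% inhibited); 0, no net growth; -100 to 0, cell death (-40 = 40% of starting cells died; -100 = all dead).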 Calls of active or inactive are those of the source. The calls were made as follows: active = growth percent below 10; inactive = the rest.

Experiments:
Test in all cases: NCI-60 one-dose screen, 48 h (100 = growth as untreated, 0 = no growth, -100 = all killed)
[1] = tested on: NCI-H23 lung; conditions: 10 µM unless noted
[2] = tested on: NCI-H226 lung; conditions: 10 µM unless noted
[3] = tested on: NCI-H322M lung; conditions: 10 µM unless noted
[4] = tested on: HOP-62 NSCLC; conditions: 10 µM unless noted
[5] = tested on: NCI-H460 lung; conditions: 10 µM unless noted
[6] = tested on: HOP-92 NSCLC; conditions: 10 µM
[7] = tested on: A549/ATCC NSCLC; conditions: 10 µM unless noted
[8] = tested on: 786-0 renal; conditions: 10 µM unless noted
[9] = tested on: COLO 205 colon; conditions: 10 µM unless noted
[10] = tested on: DU-145 prostate; conditions: 10 µM unless noted
[11] = tested on: K-562 leukemia; conditions: 10 µM unless noted
[12] = tested on: MALME-3M melanoma; conditions: 10 µM unless noted
[13] = tested on: MDA-MB-231 breast; conditions: 10 µM unless noted
[14] = tested on: RXF 393 renal; conditions: 10 µM unless noted
[15] = tested on: SF-268 CNS; conditions: 10 µM unless noted
[16] = tested on: SF-295 CNS; conditions: 10 µM unless noted
[17] = tested on: SF-539 CNS; conditions: 10 µM unless noted
[18] = tested on: UACC-257 melanoma; conditions: 10 µM unless noted
[19] = tested on: M14 melanoma; conditions: 10 µM unless noted
[20] = tested on: NCI-H522 lung; conditions: 10 µM unless noted

Measured: growth

COC[C@]12CCC(C)(C)C[C@H]1C1=CC[C@@H]3[C@@]4(C)CCCNC(C)(C)[C@@H]4CC[C@@]3(C)[C@]1(C)CC2
active: [1] -83.9% | [2] -61.5% | [3] -50.5% | [5] -69% | [6] -3.83% | [8] -83.1% | [9] -59.6% | [10] -39.8% | [11] -43.7% | [12] -68.5% | [13] -53.3% | [14] -93% | [16] -89% | [17] -63.7% | [18] -18.5% | [19] -67.3%
inactive: [4] 46.6% | [7] 10.1% | [15] 33.7%

Cn1ccnc1C(=O)/C=C/c1ccc(NC(=O)c2c(F)c(F)c(F)c(F)c2F)cc1
inactive: [1] 97.6% | [2] 103% | [3] 94.8% | [4] 120% | [5] 105% | [6] 123% | [20] 94.3% | [8] 101% | [9] 124% | [10] 106% | [11] 80.7% | [12] 104% | [13] 108% | [15] 96% | [16] 106% | [17] 108% | [18] 113%

Cc1ccc(NC(=O)CNc2cc(C(N)=O)cc(F)c2C)c(Cl)c1
inactive: [1] 86.9% | [2] 80.5% | [3] 102% | [4] 71.8% | [5] 102% | [6] 74.9% | [7] 91.9% | [8] 92.9% | [9] 112% | [10] 87.2% | [11] 94.2% | [12] 106% | [13] 67% | [14] 36.2% | [15] 81.7% | [16] 101% | [17] 89.8% | [18] 107% | [19] 103%

CC1(C)CC[C@]2(C(=O)N3CCOCC3)CC[C@]3(C)C(=CC[C@@H]4[C@@]5(C)C/C(=C/c6ccccn6)C(=O)C(C)(C)[C@@H]5CC[C@]43C)[C@@H]2C1
active: [14] 3.83%
inactive: [1] 60.2% | [2] 76.2% | [3] 103% | [4] 78.5% | [5] 54.9% | [6] 51.1% | [7] 54.5% | [8] 64.4% | [9] 74.2% | [10] 62.3% | [11] 34.5% | [12] 88.7% | [13] 55.2% | [15] 59.6% | [16] 75.1% | [17] 94% | [18] 59.6% | [19] 77.9%

COc1ccc(C2c3sc4c(C)cccc4c3Oc3nc(CC(=O)Nc4ccccc4)[nH]c(=O)c32)cc1 (stereo not given)
active: [14] 8.26%
inactive: [1] 62.2% | [2] 65.8% | [3] 95.4% | [4] 60.5% | [5] 87.1% | [6] 59.1% | [7] 93.7% | [8] 95.3% | [9] 106% | [10] 83.7% | [11] 52.1% | [12] 98% | [13] 69.8% | [15] 77.4% | [16] 83.1% | [17] 86.9% | [18] 94.9% | [19] 89%

CS(=O)(=O)Nc1cc(-c2ccc3ncc(C#N)c(NCc4ccccc4)c3c2)cnc1Cl
inactive: [3] 16.5%
active: [1] 0.346% | [2] -9.59% | [4] 2.7% | [5] 3.01% | [6] -16.8% | [7] 7.72% | [8] 0.0627% | [9] 6.54% | [10] 8.12% | [11] 9.74% | [12] -38.7% | [13] -51.8% | [14] -46.6% | [15] -4.76% | [16] -32.3% | [17] -42.6% | [18] 1.36% | [19] -9.52%

NS(=O)(=O)c1ccc(Nc2nc(Nc3ccccc3)nc3nnc(SCC(=O)NC4CCCCC4)n23)cc1
inactive: [1] 109% | [2] 100% | [3] 104% | [4] 103% | [5] 106% | [20] 92.1% | [7] 108% | [8] 103% | [9] 110% | [10] 106% | [11] 94.1% | [12] 101% | [13] 95% | [14] 126% | [15] 106% | [16] 105% | [17] 96.1% | [18] 104%

C[C@@H](Nc1ncnc2ccc(-c3cnc(Cl)c(NS(C)(=O)=O)c3)cc12)c1ccccc1
active: [6] -1.13% | [14] -17.5%
inactive: [1] 55.7% | [2] 64.6% | [3] 68.2% | [4] 36.8% | [5] 60.5% | [7] 54.2% | [8] 45.4% | [9] 80.2% | [10] 34.1% | [11] 73.9% | [12] 59.2% | [13] 49% | [15] 42.5% | [16] 46% | [17] 44.5% | [18] 60.9% | [19] 69.1%

CCCn1cnc2c(c1=N)C(c1ccc(Cl)cc1)c1sc3c(C)cccc3c1O2 (stereo not given)
active: [5] 9.41% | [20] -5.59% | [9] 1.53% | [11] 7.73% | [14] -4.19% | [16] -6.66% | [17] -21.1% | [19] 8.06%
inactive: [1] 20.5% | [2] 62% | [3] 43.8% | [4] 44.2% | [7] 29.1% | [8] 33.8% | [10] 19.7% | [12] 59.5% | [13] 28.6% | [15] 41.1% | [18] 86.5%

CCCn1cnc2c(c1=N)C(c1ccc(F)cc1)c1sc3c(C)cccc3c1O2 (stereo not given)
inactive: [1] 25.7% | [3] 49.9% | [4] 32% | [6] 33.5% | [7] 35.6% | [8] 23.5% | [9] 52.2% | [10] 27.5% | [12] 47.1% | [13] 53% | [15] 53.8% | [18] 70.8%
active: [2] 8.74% | [5] 8.38% | [11] 5.29% | [14] -39% | [16] -0.689% | [17] -27.1% | [19] 9.53%

Cc1ccc(CSc2nc(-c3ccc(Cl)cc3)c(C#N)c(N3CCOCC3)n2)cc1
inactive: [1] 95% | [2] 94.4% | [3] 103% | [4] 110% | [5] 96.2% | [20] 78.4% | [7] 91.8% | [8] 87.5% | [9] 125% | [10] 105% | [11] 91.5% | [12] 108% | [13] 98.9% | [14] 88.3% | [15] 95.5% | [16] 98.6% | [17] 99.1% | [18] 97.6% | [19] 98%

COc1ccc(S(=O)(=O)NCCCNc2nccc(-c3[nH]c(-c4ccccc4)nc3-c3ccc(Cl)c(O)c3)n2)cc1
inactive: [1] 83.4% | [2] 103% | [3] 96.5% | [4] 91.7% | [5] 85.6% | [20] 69.1% | [7] 102% | [8] 125% | [9] 86.3% | [10] 89.3% | [11] 55.2% | [13] 61.4% | [14] 140% | [15] 92% | [16] 96.4% | [17] 101% | [18] 23.6%
active: [12] -7%

COC(=O)C(Cc1ccccc1)Nc1nc(NC(Cc2ccccc2)C(=O)OC)nc(N2CCOCC2)n1 (stereo not given)
inactive: [1] 107% | [2] 102% | [3] 97.4% | [4] 97.3% | [5] 107% | [20] 91% | [7] 108% | [8] 100% | [9] 105% | [10] 112% | [11] 91.6% | [12] 105% | [13] 103% | [14] 113% | [15] 103% | [16] 108% | [17] 98% | [18] 103%

O=C(Nc1ccc2c(ccn2Cc2ccccn2)c1)c1cnccn1
inactive: [1] 97% | [2] 88.3% | [3] 106% | [4] 72.7% | [5] 105% | [6] 91.4% | [7] 86.1% | [8] 87.6% | [9] 120% | [10] 95.6% | [11] 107% | [12] 106% | [13] 86.7% | [14] 47.8% | [15] 84.1% | [16] 97.5% | [17] 96.4% | [18] 102% | [19] 106%

NS(=O)(=O)c1ccc(Nc2nc(SCC(=O)c3ccc(Cl)cc3)nc3c2CCCC3)cc1
inactive: [1] 53.9% | [2] 56.6% | [3] 87% | [4] 70% | [5] 21% | [20] 67.7% | [7] 38.9% | [8] 84.7% | [9] 46% | [10] 41.1% | [11] 27.9% | [12] 66.6% | [13] 49.6% | [14] 35.6% | [15] 62.2% | [16] 50.3% | [17] 62.3% | [18] 62.3% | [19] 59.6%
